A selection: hits, their analogues and other compounds. The true share with any hit is near 1.7%.
Pin1 inh: qHTS Assay to Find Inhibitors of Pin1. actives 0.009% (n = 390,000). Pin1 FP peptide displacement, HiFluor488, 10 min. AID 504891, 2011. Peptidyl-prolyl cis-trans isomerase NIMA-interacting 1 (Homo sapiens), Q13526. Potency, µM (series often up to 115 µM), inactives show at the highest dose activity, negative = inhibition, actives largely listed as inhibitors; active = well fitted inhibition curve with a large enough effect in the polarisation, with a control signal flat, not every such curve was filed as active; inconclusive = small, poorly fitted or top-dose-only effect, or effect the other way, or a change in a side signal; inactive = no such curve, though single readings can be large or run the other way; the % refers to the polarisation; note: potency is the fitted concentration of half-maximal effect; % is set by controls: 0 for no effect and ±100 for the full control effect
miR-21 reporter: qHTS Assay for Modulators of miRNAs and/orActivators of miR-21. 340,000 tested, under 10 active. Potency, µM (titrated, usually from 38.3 µM), inactives show at the top dose activity change, positive = activation, usual class: activators. HeLa miR-21 FLuc reporter, luciferase, 48 h;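 note: % of control where 0% means no effect; miR-21 action dims this reporter so a rising signal means less miR-21 action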
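HeLa cells endogenously expressing miR-21, stably carrying CMV-driven firefly luciferase with a downstream miR-21 binding site, 2000 cells/well. Titrations up to approximately 40 uM, 48 hours; luciferase luminescence read.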
HEK293 tox: qHTS of GLP-1 Receptor Inverse Agonists: Cytotox Screen. actives 0.13% (n = 410,000). AID 624418, 2012. HEK293 cAMP-luciferase reporter cells, luminescence, 24 h. Potency, µM (titrated, usually from 38.3 µM), without a hit: at the top dose activity change, negative = inhibition, actives largely listed as inhibitors;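 note: loss of luciferase light is scored as toxicity; potency is the fitted concentration of half-maximal effect; % is set by controls: 0 for no effect and ±100 for the full control effect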
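Luminescence readout: signal drop marks cytotoxicity. Plated cells grew 12 h at 37 °C, 5% CO2, received 23 nL compound for 24 h, then got luciferase reagent, read after 12 min at RT.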
PTHR1 agonist: qHTS for PTHR1 Agonists: Primary Screen; Potency, µM (doses to about 115 µM), for inactives: at the highest dose activation, actives largely listed as activators; actives 0.075% (n = 410,000); HEK293 GP2 PTHR1 cells, GloSensor cAMP luminescence, 1 h; AID 743266, 2014; note: potency is the fitted concentration of half-maximal effect; nearly all actives have a fitted effect of over 55% in size
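HEK-293-derived GP2 cells expressing PTHR1 and a GloSensor cAMP reporter, 3,000/well, plated overnight, given luciferin plus IBMX (each 0.5 mM as added) for 1 h at 37 °C, then compound for 1 h at 37 °C. Luminescence was read after 15 min at room temperature.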
GLP-1R inv ag: qHTS of GLP-1 Receptor Inverse Agonists (Inhibition Mode). Glucagon-like peptide 1 receptor (Homo sapiens), P43220. Potency, µM (highest dose often 38.3 µM), for the others: at the top dose activity change, negative = inhibition, hits mostly inhibitors. actives 1.6% (n = 410,000). AID 624417, 2012. HEK293 GLP-1R CRE-luciferase, luminescence, 24 h; GLP-1R form is constitutively active; note: potency is the fitted concentration of half-maximal effect; % is set by controls: 0 for no effect and ±100 for the full control effect; nearly all actives have a fitted effect of over 55% in size
Target sequence (P43220 whole entry, looked up): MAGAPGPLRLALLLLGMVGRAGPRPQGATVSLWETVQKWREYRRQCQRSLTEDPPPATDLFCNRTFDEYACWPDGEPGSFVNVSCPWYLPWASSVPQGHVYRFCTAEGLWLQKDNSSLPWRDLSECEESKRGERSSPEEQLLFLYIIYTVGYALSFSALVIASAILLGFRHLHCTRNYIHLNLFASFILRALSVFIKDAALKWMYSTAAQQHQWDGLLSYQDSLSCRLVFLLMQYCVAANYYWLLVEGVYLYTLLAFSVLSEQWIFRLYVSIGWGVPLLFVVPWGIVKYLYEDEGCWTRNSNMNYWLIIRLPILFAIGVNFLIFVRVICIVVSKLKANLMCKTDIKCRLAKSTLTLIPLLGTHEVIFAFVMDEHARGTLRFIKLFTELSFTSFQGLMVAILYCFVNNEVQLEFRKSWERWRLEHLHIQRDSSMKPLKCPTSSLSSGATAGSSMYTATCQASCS
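Using stably transfected HEK293 (constitutively active GLP-1R, cAMP-luciferase reporter), compounds were incubated 24 hr and luciferase measured by luminescence.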
GLP-1R agonist: qHTS of GLP-1 Receptor Agonists. Glucagon-like peptide 1 receptor (Homo sapiens), P43220. HEK293 GLP-1R CRE-luciferase, luminescence, 4-6 h; cells express a hypersensitive GLP-1R form. Potency, µM (doses to about 45.6 µM), inactives show at the top dose activation, most hits filed as activators. actives 0.007% (n = 380,000). AID 624172, 2012; note: potency is the fitted concentration of half-maximal effect; % of control where 0% means no effect
* = called active by the depositor; i = inactive; ? = inconclusive; · = no result shown; [ ] = remark or other dose. Unless noted, calls come from the whole dose curve; as a rule, active = well fitted curve in the direction sought with a large enough effect; inconclusive = small, poorly fitted or top-dose-only effect, or another doubt; inactive = no such curve, though single readings can be large; an effect the other way counts as inactive or inconclusive.

SMILES	Pin1 inh	miR-21 reporter	HEK293 tox	PTHR1 agonist	GLP-1R inv ag	GLP-1R agonist
COc1ccc(O)c(-c2c(-c3ccc(Cl)cc3)n[nH]c2C)c1	?	15%	13%	5%	10µM*	4%
CCN(CC)c1ccc(/C=C(/C#N)c2nc3ccccc3[nH]2)c(OC(C)C)c1	?	-12%	-12%	i	1.8µM*	13%
C[C@]12CCC(=O)C=C1CC[C@@H]1[C@H]2[C@@H](O)C[C@@]2(C)[C@H]1CC[C@]2(O)C(=O)CO	·	·	·	·	·	-2%
CCOC(=O)Cc1ccc(NC(=O)c2ccccc2Br)cc1	1%	6%	-9%	-11%	?	17%
O=C(c1ccc(CS(=O)c2ccccc2Cl)o1)N1CCN(c2cccc(Cl)c2)CC1 (stereo not given)	-3%	?	?	-13%	0.89µM*	·
O=C(OCC(=O)N(Cc1ccccc1)Cc1ccccc1)c1ccccc1NCCO	2%	·	4%	-15%	5.6µM*	18%
COc1ccc2c(c1)CC/C2=N\OC(=O)c1ccccc1OC	0%	-33%	10µM*	-24%	42%	11%
CC(C)c1ccc(NC2CCCN(C(=O)c3ccsc3)C2)cc1 (stereo not given)	-10%	-6%	21%	-38%	10µM*	-1%
CC1(C)CC(NC2C3CC4CC(C3)CC2C4)CC(C)(C)N1 (stereo not given)	-6%	-9%	?	i	3.2µM*	6%
CCOC(=O)N1CCC(N(CCN(C)C)C(=S)Nc2cccc(SC)c2)CC1	-2%	-7%	1%	-14%	5.6µM*	5%
CCOC(=O)c1c(NC(=S)N2CCCCC2)sc2c1CCN(C(=O)OCC)C2	-1%	-4%	?	-25%	?	25%
COc1ccc(C2Nc3ccccc3C(=O)N2Cc2ccco2)cc1COc1ccc(F)cc1 (stereo not given)	10%	13%	-8%	-25%	10µM*	-14%
O=C1c2ccccc2C(=O)N1c1ccccc1O	-2%	·	·	·	·	·
CCOC(=O)N1CCN(C(=O)c2ccc3[nH]c(C)c(C)c3c2)CC1	4%	·	-15%	-34%	18%	10%
Cc1oc(-c2ccccc2)cc1C(=O)Nc1cccc(C(=O)O)c1	-6%	-13%	2%	i	7%	-11%
O=C1CC(c2ccccc2)Cc2[nH]c(=O)c(-c3nc(-c4ccc(Cl)cc4)cs3)cc21 (stereo not given)	20%	19%	5%	i	?	·
COc1ccc(NC(=O)CCCSc2nc(-c3ccco3)cc(C(F)(F)F)n2)cc1OC	?	5%	-8%	-9%	11µM*	8%
CCOC(=O)Cc1ccc(NC(=O)c2ccc(C(C)(C)C)cc2)cc1	4%	?	-20%	-12%[57.5 µM]	5µM*	-11%
Cn1cncc1CNc1ncnc2ccc(-c3ccc4c(c3)OCO4)cc12	0%	·	·	·	·	·
COc1ccc(CCn2c(=S)[nH]c(=O)c3nccnc32)cc1OC	-12%	·	·	·	·	·
Clc1ccc2c(N/N=C/c3ccccc3Br)ccnc2c1	4%	-5%	13%[1.53 µM]	-17%	-18%	0%
CCCCN1CC(COCc2ccccc2)Oc2cccc(Oc3ccc(OC)cc3)c2S1(=O)=O (stereo not given)	4%	·	13%	-41%	?	-1%
